Molecules are shown by their SMILES. Several values for one entry are separate records, joined by “and”; a condition that tells them apart may be missing. Equal values may be shown once. Results filed as inconclusive are left out. A number with no mark means an inactive call. Activity calls are given as the source filed them. Calls follow the shape of the dose curve; as a rule, active = well fitted cell-killing curve with a large enough effect in the repeat runs; inconclusive = weak or mixed curves, or effect the other way; inactive = no such curve, though single readings can be large or run the other way.
% is scaled to controls: 0 for no effect and ±100 for the full control effect; potency is read from the fitted curve at half-maximal effect.

The nature of the experiment: Caspase-3/7 induction in CHO-K1 cells by small molecules, qHTS cell viability counter screen (AID 1346979). Also: nearly all actives have a fitted effect of over 35% in size. The following applies: CellTiter-Fluor fluorescence, 17 h; series mostly up to 92.4 µM; activity change, negative = cytotoxicity: at the top concentration. The method in brief: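 Viability readout by fluorescence (CellTiter-Fluor) on wild-type CHO-K1 cells exposed for 16hr at 37C and 5% CO2 to compounds delivered in DMSO; reagent incubated 1hr before reading.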
Background: Quantitative high-throughput screening tests each substance at several concentrations.
With `CN(C)C(=S)S`, the Potency was 8.81 µM (active) and 857 nM (active) and 12.2 µM (active).
For `CC(=O)[O-].CC(=O)[O-].O.O.[Cd+2]`, the Potency was 1.7 µM (active).
The same measure, in the same setting: the same measure for `O=[N+]([O-])O.O=[N+]([O-])O.[Cd]`: 1.72 µM (active).
On the same count and under the same terms, for `COc1cccc(C(=O)CCN[C@@H](C)[C@H](O)c2ccccc2)c1` the value was 26.6 µM (active); for `CC(=O)[O-].CC(=O)[O-].[Hg+2]`, 2.43 µM (active).
Still for that read-out and setting: the same measure for `CC(C)C1CCC(Cc2ccc(Cl)cc2)C1(O)Cn1cncn1` (configuration not stated): 30.3 µM (active); for `O=C/C(Cl)=C(/Cl)C(=O)O`: 38.5 µM (active) and 30.6 µM (active).
With `CC(c1ccc(O)cc1)c1ccc(O)cc1`, the “activity change, negative = cytotoxicity” value is -10.3%.
Same read-out and setting: the same measure for `CC(=O)Nc1ccc2c(c1)Cc1ccccc1-2`: 4.46%; for `ClC1=C(Cl)[C@]2(Cl)[C@@H]3[C@@H](Cl)[C@H](Cl)C[C@@H]3[C@@]1(Cl)C2(Cl)Cl`: 10.8%.
Take `C[C@]12Cc3nonc3C[C@@H]1CC[C@@H]1[C@@H]2CC[C@@]2(C)[C@H]1CC[C@]2(C)O`: the Potency is 11.9 µM (active).
Still for that read-out and setting: the same measure for `[Cd+2].[Cl-].[Cl-]`: 1.23 µM (active) and 611 nM (active); for `O=c1[nH]c2ccccc2n1C1CCN(CCCC(c2ccc(F)cc2)c2ccc(F)cc2)CC1`: 30.6 µM (active) and 26.6 µM (active).
The same measure, in the same setting: for `CN(C)C(=S)[S-].CN(C)C(=S)[S-].[Cu+2]` the value was 1.67 µM (active).
On to `CC(Cl)CN(C)C` (configuration not stated), for which the “activity change, negative = cytotoxicity” value was 7.51%.
As for `CCCCCCCCCCCCCCCCCCn1cc[n+](C)c1`, the Potency was 4.3 µM (active).
The same measure, in the same setting: the same measure for `CCCN(CCC)c1c([N+](=O)[O-])cc(S(N)(=O)=O)cc1[N+](=O)[O-]`: 50.1 µM (active).

The values are drawn from PubChem BioAssay (Tox21).
